Inconclusive results are not listed. Entries that show only a call come without a potency. Active and inactive are the calls of the source. Calls come from the whole dose curve.
Test: Cytotoxicity counterscreen for inhibitors of SARS-CoV-2 cell entry (AID 1645845); note: nearly all actives have a fitted effect of over 50% in size
Settings: cell viability (SARS-CoV-2 entry assay cells); series mostly up to 57.1 µM
How it was run: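 Counterscreen run in the same HEK293-ACE2 line as the pseudotyped-particle entry assay, without particles. Viability after 48 h at 37 C was read as ATP luminescence, scaled between cell-containing and cell-free wells.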
Potency is the fitted concentration of half-maximal effect.

Structure (SMILES) | Potency
N#Cc1ccnc(N2C(=O)CC[C@H]2C(=O)N(c2cncc(F)c2)[C@H](C(=O)NC2CC(F)(F)C2)c2ccccc2Cl)c1 | inactive
CN(Cc1ccccc1)C(=O)c1ccc(S(=O)(=O)Nc2ccccc2)cc1 | inactive
O=C(NCC(=O)N1CC[C@H](NC2CCC(O)(c3ccc(-c4ncccn4)cn3)CC2)C1)c1cccc(C(F)(F)F)c1 (stereo not given in full) | inactive
COc1cc(N2CCC(N(C)C)CC2)ccc1Nc1ncc(Cl)c(Nc2ccccc2P(C)(C)=O)n1 | 15.8 µM (active)
CC(C)C(=O)OCC(=O)[C@@]12O[C@H](C3CCCCC3)O[C@@H]1C[C@H]1[C@@H]3CCC4=CC(=O)C=C[C@]4(C)[C@H]3[C@@H](O)C[C@@]12C | inactive
CC1(N)CCN(c2cnc(-c3cccc(Cl)c3Cl)c(N)n2)CC1 | inactive
Cc1ccc2cc(-c3c(C)ccc(C(=O)c4c(-c5ccccc5)n(C)n(-c5ccccc5)c4=O)c3N)ccc2n1 | inactive
COc1cc(N2CCC(N)CC2)ccc1Nc1ncc(Cl)c(-c2c[nH]c3ccccc23)n1 | 31.6 µM (active)
CN1CCN(c2ccc(-c3cccc(CN4CCOCC4)c3)cc2NC(=O)c2c[nH]c(=O)cc2C(F)(F)F)CC1 | inactive
CCN(CC)C(=O)Cc1csc(NS(=O)(=O)c2cccc(Cl)c2C)n1 | inactive
CCS(=O)(=O)N1CCN(c2ccc(Nc3ncc(C(N)=O)c(NC4CC4)n3)cc2)CC1 | 25.1 µM (active)
CC1(C)OC2=C(C(=O)c3ccccc3C2=O)[C@H](NCc2ccccc2)[C@@H]1O | 10 µM (active)
CCn1c(=O)c(-c2ccc(-c3cncs3)cc2Cl)cc2cnc(Nc3ccc(N4CCN(C)CC4)cc3)nc21 | inactive
C[C@@H]1COCCN1c1cc(=O)n2c(n1)N(Cc1cncc(Cl)c1)[C@H](C(F)(F)F)CC2 | inactive
CCN(CC)CCNc1ccc(C)c2sc3ccccc3c(=O)c12 | 28.2 µM (active)
CCCC(CCC)C(=O)Nc1ccn([C@@H]2O[C@H](CO)[C@@H](O)C2(F)F)c(=O)n1 | inactive
CCN1C(=O)N2Cc3cc(OC)cc(OC)c3[C@@H](C)C=C2C12CCN(Cc1cc(C)cc(C)c1)CC2 | inactive
C[C@]1(C(=O)N(CCCC(=O)O)Cc2cccc(Cl)c2)CCN1C(=O)c1csc2ccccc12 | inactive
C[C@H](NC(=O)c1c(N)nn2cccnc12)c1cc2cccc(C#Cc3cnn(C)c3)c2c(=O)n1-c1ccccc1 | inactive
C=CC(=O)Nc1cccc(Nc2nc(Nc3ccc(N4CCN(C(C)=O)CC4)cc3OC)ncc2C(F)(F)F)c1 | 31.6 µM (active)

Structure (SMILES) | Potency
COCCOC(=O)N1CCN(S(=O)(=O)c2cc(F)c(Oc3ccc(Cl)cc3)c(F)c2)C(C(=O)NO)C1 (stereo not given) | 31.6 µM (active)
CCCC1(CCC)CCC2(CCN(CCCN(CC)CC)C2)CC1 | 7.08 µM (active)
CCNC(=O)Nc1ccc(Oc2ncnc(N)c2/C=N/OC)cc1Cl | inactive
CCC[C@H](NC(=O)/C(C#N)=C/c1cccc(Br)n1)c1ccccc1 | 20 µM (active)
CN1C(=O)N[C@@H](Cc2c[nH]c3c(Cl)cccc23)C1=O | inactive
O=C(COCC(=O)N1CCN(C(c2ccccc2)c2ccccc2)CC1)Nc1ccc(Cl)cc1C(=O)O | inactive
C[C@]12CCCN1CC1=NNC(=O)c3cc(F)cc4[nH]c2c1c34 | inactive
Cn1cc(-c2cc(Oc3cc(F)c(NC(=O)C4(C(=O)Nc5ccccc5)CC4)cc3F)ccn2)cn1 | inactive
O=C(O)/C(S)=C/c1ccc(I)cc1 | inactive
CCc1ccc2nc(Nc3cc(Cc4ccccc4)nc(NC4CCC(O)CC4)n3)sc2c1 (stereo not given) | inactive
Cc1c(NC(=O)OCC2COCCN2)cn2ncnc(Nc3ccc4c(cnn4Cc4cccc(F)c4)c3)c12 (stereo not given) | inactive
C=C1C(=O)O[C@H]2C[C@H](C)C(/C=C/C(C)=O)=CC[C@H]12 | 31.6 µM (active)
Nc1ncnc2c1C(=O)N(c1ccc(C3CCC(CC(=O)O)CC3)cc1)CCO2 (stereo not given) | inactive
CN(C)C/C=C/C(=O)Nc1cc2c(Nc3ccc(F)c(Cl)c3)ncnc2cc1O[C@H]1CCOC1 | inactive
N#Cc1ccc(Cn2cncc2CN2CCN(c3cccc(Cl)c3)C(=O)C2)cc1 | inactive
C=CC(=O)Nc1ccc2ncnc(Nc3cccc(Br)c3)c2c1 | 14.1 µM (active)
CCN1C(=O)CNc2ncc(-c3ccc(-c4ncn[nH]4)nc3C)nc21 | 22.4 µM (active)
O=C(O)CCCCN(CCc1ccccc1OCc1ccc(CCc2ccccc2)cc1)Cc1ccc(C(=O)O)cc1 | inactive
CN1CCN(c2ccc(Nc3ncc4cc(C#N)c(=O)n(C5CCCC5)c4n3)cc2)CC1 | inactive
Oc1ccc(Nc2nc(-c3ccc(Cl)cc3)cs2)cc1 | inactive

— PubChem BioAssay (NCATS)
